RORg inh: inhibitors of mouse ROR gamma transcriptional activity; Drosophila S2 Gal4-RORgamma UAS-luciferase reporter, 20 h; Potency, µM (highest dose often 53.6 µM), hits mostly inhibitors; 310,000 tested, 5.4% active; AID 2551; also: nearly all actives have a fitted effect of over 60% in size
Target sequence (P51450 whole entry, looked up, the tested form may be a part): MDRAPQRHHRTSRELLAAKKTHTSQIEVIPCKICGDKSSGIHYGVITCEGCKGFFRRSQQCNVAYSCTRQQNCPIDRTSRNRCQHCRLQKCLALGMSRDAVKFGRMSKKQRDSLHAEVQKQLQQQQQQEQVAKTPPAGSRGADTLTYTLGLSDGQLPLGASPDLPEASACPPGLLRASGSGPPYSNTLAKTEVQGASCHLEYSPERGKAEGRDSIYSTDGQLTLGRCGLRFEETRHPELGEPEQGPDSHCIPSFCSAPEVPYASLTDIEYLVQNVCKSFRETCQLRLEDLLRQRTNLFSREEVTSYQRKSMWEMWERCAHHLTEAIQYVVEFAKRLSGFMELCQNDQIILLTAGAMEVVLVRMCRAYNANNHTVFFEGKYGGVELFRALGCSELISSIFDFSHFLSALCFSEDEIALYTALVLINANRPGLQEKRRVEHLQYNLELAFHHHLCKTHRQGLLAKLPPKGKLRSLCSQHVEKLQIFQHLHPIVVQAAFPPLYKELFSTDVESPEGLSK
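Drosophila S2 cells stably expressing Gal4-DBD/mouse RORγ fusion under metallothionein promoter plus UAS-luciferase; compound 1 h, then 700 uM CuSO4 induction for 20 h at ambient temperature; inhibition read as reduced luminescence.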
Sfp PPTase inh: blocks B. subtilis Sfp PPTase activity. Q9F4F7. Biochemical Sfp PPTase activity, qHTS. Potency, µM, most hits filed as inhibitors. 310,000 tested, 3.5% active;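 also: the enzyme is Sfp with the accession as filed and its product quenches rhodamine fluorescence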
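Compounds were incubated with enzyme (final 15 nM) for 15 min at room temperature before substrate addition started the reaction. Fluorescence at 525 nm excitation, 598 nm emission was recorded immediately and after 30 minutes.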
Epigenetic derep: regulators of epigenetic silencing causing reporter derepression in mouse cells; AID 1865; 280,000 tested, 0.2% active; Potency, µM (doses to about 53.9 µM), most hits filed as activators; murine LDR cells, GFP reporter derepression, 30 h; also: nearly all actives have a fitted effect of over 60% in size
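In this reporter-derepression format, murine cells bearing a silenced integrated CMV-GFP locus incubate with test compound (30 h, 37 C), then are washed and imaged; fluorescent objects of 20–120 um count as induced cells.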
ClpP mod: qHTS Assay for Activators of ClpP; Potency, µM (titrated, usually from 57.5 µM); 340,000 tested, 1.9% active; ATP-dependent Clp protease proteolytic subunit (Bacillus subtilis (strain 168)), P80244; purified B. subtilis ClpP, FRET peptide cleavage, 20 min; AID 651965, 2013; active = well fitted falling curve with a large enough effect; inconclusive = small, poorly fitted or top-dose-only effect; inactive = no such curve, though single readings can be large or run the other way; also: the source files actives as falling curves though it sought activators and does not explain the sign; nearly all actives have a fitted effect of over 65% in size
Target sequence (P80244 whole entry, looked up): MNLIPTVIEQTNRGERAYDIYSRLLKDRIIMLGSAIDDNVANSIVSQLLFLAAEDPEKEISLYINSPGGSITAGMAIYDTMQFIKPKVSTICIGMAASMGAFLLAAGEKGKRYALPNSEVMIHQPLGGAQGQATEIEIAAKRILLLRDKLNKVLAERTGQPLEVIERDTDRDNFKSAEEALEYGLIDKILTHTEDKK
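Buffer: 100 mM Tris/HCl pH8, 100 mM KCl, 0.05% low protease BSA, 2.5% glycerol, 0.01% Tween-20. ClpP 10 microg/mL final; 20 min RT; delta FRET normalized to ADEP and DMSO controls.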
Gal4-VP16 FLuc: counter-screen for ROR gamma inhibitors: Gal4-VP16 reporter; Potency, µM (highest dose often 53.6 µM), usual class: inhibitors; 310,000 tested, 3.5% active; Drosophila S2 Gal4-VP16 UAS-luciferase, luminescence, 20 h;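 also: Gal4-VP16 expression switched on by copper sulfate through the metallothionein promoter; nearly all actives have a fitted effect of over 50% in size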
PINK1 expr mod: changes PINK1 expression | PINK1 immunofluorescence, high-content cytometry, 24 h | Potency, µM (top dose mostly 76.6 µM), usual class: activators | 410,000 tested, 0.2% active; active = well fitted activation curve with a large enough effect; inconclusive = small, poorly fitted or top-dose-only effect; cell line not stated here; also: nearly all actives have a fitted effect of over 65% in size
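Fluorescence from anti-PINK1 antibody, together with nuclear and cell stains, was scanned on a laser-scanning cytometer. Before staining, stable-line cells were incubated 24 hours with compounds at 5 concentrations; primary antibody 12 h at 10 degrees C.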
A number is an active result; n = inactive; u = inconclusive; x = no result shown; ! = a repeat was not active; [ ] = dose if it differs, or a comment. In the library only some 8.1% were active in any assay of this set; here they are far more common. Unless noted, calls follow the shape of the dose curve; as a rule, active = well fitted curve in the direction sought with a large enough effect; inconclusive = small, poorly fitted or top-dose-only effect, or another doubt; inactive = no such curve, though single readings can be large; an effect the other way counts as inactive or inconclusive.

SMILES	RORg inh	Sfp PPTase inh	Epigenetic derep	ClpP mod	Gal4-VP16 FLuc	PINK1 expr mod
C=C(C)COc1ccc(-c2[nH]ncc2-c2ccccc2OC)c(O)c1	8.9µM	n	n	n	13µM	n
COC(=O)c1ccc(NC(=O)c2nc(S(=O)(=O)Cc3cccc(C)c3)ncc2Cl)cc1	6.3µM	u	x	x	4.5µM	n
CCNC(=O)c1c(NC(=O)C2COc3ccccc3O2)sc2c1CCCC2 (stereo not drawn)	u	n	n	n	11µM	n
O=C1CC(c2ccco2)CC2=C1C(c1ccccc1)n1nc(C(F)(F)F)nc1N2 (stereo not drawn)	n[0.365 µM]	10µM	n	25µM	x	n
Cc1cc(C)n2nc(SCc3nnc(-c4ccccc4Br)o3)nc2n1	n	n	n	18µM	n	n
COc1ccc(C2=Nn3c(nnc3-c3cccc(OC)c3OC)SC2)cc1	n	n	x	x	n	x
Cc1ccc(-c2nc3c(C)cccn3c2Nc2ccccc2C)s1	x	x	n	u	x	n
Cc1cc(C(=O)COC(=O)c2ccc[nH]c2=O)c(C)n1-c1ccc(F)cc1	10µM	n	n	n	7.1µM	n
Cc1ccc(S(=O)(=O)NCCc2csc3nc(-c4ccccc4C)nn23)cc1	x	x	n	n	x	n
O=C(N/N=C/c1cc(Cl)ccc1O)c1ccc(Br)cc1	2.82µM	n	n	n	u	n
O=P(CCNCc1ccco1)(c1ccccc1)c1ccccc1	n	n	n	4µM	n	n
Nc1ccc2c(c1)C/C(=C/c1ccco1)C2=O	n	n	n	14µM	u	n
Cc1cccc(OCc2ccc(-c3nc(C#N)c(N4CCN(c5ccccc5)CC4)o3)o2)c1	x	x	n	n	x	n
Cc1ccc2c(c1)c1c(c(=O)n(-c3ccccc3)c(=O)n1CC(=O)NCCC1=CCCCC1)n2C	x	x	n	n	x	n
COc1ccc(-n2c(=S)[nH]c3cc(C(=O)NCc4ccccc4OC)ccc3c2=O)c(OC)c1	14.1µM	n	x	x	14.1µM	n
Cc1ccc(CCNC(=O)CCCc2nnc3n(C)c(=O)c4sccc4n23)cc1	x	x	n	n	x	n
Cc1ccc(S(=O)(=O)c2cn(CC(=O)Nc3ccc4c(c3)OCO4)c3ccccc3c2=O)cc1C	x	x	n	n	x	n
OCC1OC(n2cnc3c(=S)nc[nH]c32)C(O)C1O (stereo not drawn)	n[10 µM]	3.5µM	n	n	n	n
CCSC1=NC2(CCN(C(=O)NC3CCCCC3)CC2)N=C1c1ccc(Cl)cc1	x	x	n	n	x	n
CCOC(=O)C(C(=O)Nc1nc2ccccc2s1)C1CCCCC1 (stereo not drawn)	5µM	n	n	n	n	n
COc1cc(/C=N/n2c(C3CCCCC3)n[nH]c2=S)cc(Br)c1O	n	n	x	n	n	n
Cn1cccc1/C=N/NC(=O)c1ccncc1	u	n	n	x	n	n
COc1ccccc1-c1cc(C(=O)N/N=C/c2cccs2)c2ccccc2n1	4.5µM	n	n	n	5.6µM	n
O=C(NCc1ccc(F)cc1)c1cc(-c2ccncc2)nc2ccccc12	n	n	x	x	n	n
Cc1cccc(C(=O)NC(=S)Nc2ccc(S(=O)(=O)N3CCN(C)CC3)cc2)c1	13µM	n	n	n	u	n
SMILES	RORg inh	Sfp PPTase inh	Epigenetic derep	ClpP mod	Gal4-VP16 FLuc	PINK1 expr mod
CC1CCCN(S(=O)(=O)c2ccc(C(=O)Nc3nnc(-c4ccccc4Cl)o3)cc2)C1 (stereo not drawn)	0.1µM	n	n	n	0.16µM	n
CCCCC(=O)Nc1ccc2oc(-c3cccnc3)nc2c1	n	n	n	17.8µM	n	n
CN(C)c1ccc(N=Nc2ccccc2Br)cc1	8.9µM	n	x	n	u	n
CCOC(=O)C1CCN(C(=O)Cn2ncc3c([nH]c4ccc(C)cc43)c2=O)CC1	x	x	n	n	x	n
CCc1ccc(C2=C(C)C(N3CCC(C(=O)Nc4ccc(F)cc4)CC3)=NS2(=O)=O)cc1	x	x	n	n	x	n
COc1cc(OC)c2c(c1C(CCN1CCN(c3ccccc3)CC1)c1ccc(N(C)C)cc1)OC(=O)CC2c1ccc(N(C)C)cc1 (stereo not drawn)	n	n	x	x	n	x
CCOC(=O)c1ccccc1NC(=O)c1c2c(nc3ccccc13)C(=O)N(C1CCCCC1)C2	x	x	n	n	x	n
CCc1cccc(C)c1NC(=S)NCc1ccc2c(c1)cc(C)n2C	5.6µM	n	n	n	7.9µM	n
COc1ccc(OC)c(-c2csc(NC(=O)c3ccc(F)cc3)n2)c1	11µM	n	x	n	10µM	n
COc1ccc(Nc2nc(C)c(-c3ccccc3)s2)cc1	11µM	u	n	n	u	n
Cc1ccc(-n2ncc(C(=O)NCc3ccc4c(c3)OCO4)c2C2CCN(C(=O)OC(C)(C)C)CC2)c(C)c1	x	x	n	n	x	n
CCOC(=O)c1nn(-c2ccccc2C)c2nc(-c3ccc(C)cc3)c(C#N)c(=O)n12	n	n	n	35µM	n	n
CCc1ccc(OCC(=O)NNC(=S)NC(=O)C2CCCCC2)c(Br)c1	10µM	n	x	n	n	n
CCCOc1ccc(-c2cn3ccccc3n2)cc1[N+](=O)[O-]	n	n	n	n	n	n
Cc1ccc(CNC(=O)C2CCCN(S(=O)(=O)c3ccc4c(ccn4C)c3)C2)cc1 (stereo not drawn)	x	x	n	n	x	n
COc1ccc(OC)c(-c2csc(NC(=O)Cc3ccc(F)cc3)n2)c1	n	n	x	x	n	n
Cc1onc(-c2ccccc2)c1C(=O)NC(=S)NNC(=O)c1ccncc1	u	n	n	n	u	u
O=c1c2cc3c(cc2n(Cc2ccc(Cl)cc2)c(=O)n1Cc1nc(-c2ccccc2)no1)OCO3	x	x	n	n	x	n
O=C1c2ccccc2C(=O)c2c1ncn2-c1ccccc1	11.2µM	n	n	n	u	n
Cc1ccc(S(=O)(=O)CCC(=O)OCC(=O)NCCc2ccccc2)cc1	x	x	x	x	x	n
c1cnc(SCCOc2cccc3ccccc23)nc1	u	u	n	n	u	n
Cc1nc(/C=C/c2ccccc2)cc(/C=C/c2ccccc2)n1	n	n	n	14.1µM	u	n
CCN(CC)S(=O)(=O)c1ccc2c(c1)c(=O)c(C(=O)N1CCN(c3cc(Cl)ccc3C)CC1)cn2C	x	x	n	n	x	n
COCCn1c(C)cc(C(=O)COC(=O)c2cccc(O)c2)c1C	0.35µM	n	n	n	0.63µM	n
CCC(=O)Nc1nc2ccccc2n1Cc1ccc(Cl)cc1	0.4µM	n	n	n	1.3µM	n
CCOc1ccc(Cc2nccc3cc(OCC)c(OCC)cc23)cc1OCC	n	n	n	x	15.8µM!	x
COc1ccc(Cl)cc1NC(=O)c1cccc([N+](=O)[O-])c1O	x	x	x	n	x	22µM
O=[N+]([O-])c1ccc(O)c(C2=NNC(c3ccccc3F)C2)c1 (stereo not drawn)	6.3µM	n	n	x	u	u
